Screening results from PubChem BioAssay.
S1P4 antag: S1P4 receptor antagonists, primary screen, cell-based; Sphingosine 1-phosphate receptor 4 (Homo sapiens), O95977; S1P4-expressing cells, antagonist mode, reporter read-out; inhibition, % at 4.98 µM; 220,000 tested, 0.26% active; AID 1510, 2009; in the data active = inhibition above about 29%
GALR2 blocker: GALR2 antagonists in receptor-expressing cells, primary screen; Galanin receptor type 2 (Homo sapiens), O43603; antagonist mode; inhibition, % at 4 µM; 140,000 tested, 0.39% active; AID 828, 2007;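 note: cells stimulated with galanin 1-16 at roughly its EC80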
S1P3 antag: S1P3 receptor antagonists, primary screen, cell-based | CHO S1P3 NFAT-BLA reporter, FRET fluorescence, antagonist mode | inhibition, % at 4.98 µM | 170,000 tested, 0.27% active;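 active = inhibition above the plate cutoff, the mean inhibition of test wells on that plate plus 3 SD, cut at about 28% in these data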;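 note: cells challenged with S1P at its EC80 of 0.8 µM; blue over green emission ratio from cleaved BLA substrate after 4 h stimulation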
GALR2 ag: GALR2 receptor agonists, primary screen, cell-based; 140,000 tested, 0.48% active; Galanin receptor type 2 (Homo sapiens), O43603; activation, % (test concentration not listed); GALR2-expressing cells, agonist activation read-out; in the data active = activation above about 5%, passing the limit was not always enough
S1P4 agonist: S1P4 receptor agonists, primary screen, cell-based. Sphingosine 1-phosphate receptor 4 (Homo sapiens), O95977. activation, % at 4.98 µM. S1P4-expressing cell line, agonist reporter assay. 220,000 tested, 0.35% active. AID 1509, 2009; in the data active = activation above about 11%
GALR2 blk conf: GALR2 antagonists, retest of hits, confirmation, cell-based. shares compounds with GALR2 blocker. GALR2-expressing cells, antagonist mode, inhibition. inhibition, % at 4 µM. 480 tested, 60% active. AID 866, 2007;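 note: cells stimulated with galanin at about its EC80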
BLA inhib ctr: inhibitors of NFAT-driven beta-lactamase reporter, confirmation, counter-screen for GALR2 antagonist project, CHO NFAT-bla cells, FRET readout | inhibition, % at 4.2 µM | AID 867, 2007 | thapsigargin-stimulated | shares compounds with GALR2 blocker | 480 tested, 36% active;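 active = inhibition above the mean inhibition across tested compounds plus 3 SD, cut at about 27% in these data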
S1P4 agonist cf: S1P4 receptor agonists, retest, confirmation, cell-based, high throughput; activation, % at 4.98 µM; shares compounds with S1P4 agonist; 740 tested, 7% active; S1P4 agonist cell-based reporter assay; AID 1523, 2009; in the data active = activation above about 12%
S1P1 agonist: S1P1 receptor agonists, human, counter-screen for S1P4 agonist project, cell-based; shares compounds with S1P4 agonist; S1P1 agonist cell-based assay, activation; activation, % at 4.98 µM; 740 tested, 4% active; AID 1563, 2009; in the data active = activation above about 21%
Target sequence (P21453 whole entry, looked up): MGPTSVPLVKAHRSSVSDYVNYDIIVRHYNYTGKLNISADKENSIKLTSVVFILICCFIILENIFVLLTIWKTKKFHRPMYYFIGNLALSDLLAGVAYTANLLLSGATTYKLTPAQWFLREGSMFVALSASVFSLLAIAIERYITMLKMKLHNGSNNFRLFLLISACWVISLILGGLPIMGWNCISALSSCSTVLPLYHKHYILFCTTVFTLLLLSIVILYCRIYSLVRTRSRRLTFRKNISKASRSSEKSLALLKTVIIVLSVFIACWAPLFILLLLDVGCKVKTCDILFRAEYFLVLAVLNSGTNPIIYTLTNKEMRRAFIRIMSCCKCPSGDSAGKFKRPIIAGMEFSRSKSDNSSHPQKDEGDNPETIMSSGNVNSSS
S1P4 antag cf: S1P4 receptor antagonists, human, confirmation, cell-based | 520 tested, 71% active | shares compounds with S1P4 antag | inhibition, % at 4.98 µM | S1P4-expressing cell line, antagonist mode, reporter read-out; in the data active = inhibition above about 30%
S1P1 antag: S1P1 receptor antagonists, human, counter-screen for S1P4 antagonist project, cell-based; inhibition, % at 4.98 µM; cell-based S1P1 antagonist counterscreen, inhibition; 520 tested, 37% active; shares compounds with S1P4 antag; AID 1564, 2009; in the data active = inhibition above about 40%;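 note: receptor stimulated with S1P near its EC80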
Large screens that a line does not name were inactive (follow-up assays come after a bar, where shown). The list is not random: actives were taken first. Their share in the collection is about 1.3%. Cut-off read from the data, not from the text of the source, unless noted: active = inhibition above about 27%; inactive = the rest.

CC(=O)c1cccc(OCC(=O)N(C)CC(=O)Nc2ccc(F)cc2)c1	none (no result: GALR2 blocker, GALR2 ag)
CCc1ccccc1NC(=O)CN(C)C(=O)Cn1ncc(Cl)c(Cl)c1=O	S1P4 antag 38, GALR2 blocker 78 | GALR2 blk conf 75 | BLA inhib ctr inactive | S1P4 antag cf 107 | S1P1 antag 57
CCOC(=O)c1ccc(NC(=O)Cn2ncc(Cl)c(Cl)c2=O)cc1	S1P4 antag 37, GALR2 blocker 82 | GALR2 blk conf 67 | BLA inhib ctr 48 | S1P4 antag cf 123 | S1P1 antag 78
Cc1ccc(N=Cc2cc3c(cc2O)OC(N)=C(C#N)C3c2ccccc2)cc1 (stereo not drawn)	none
N#CC(C#N)=C1C=CC=CN1/C(=C\c1ccco1)C(=O)c1ccccc1	S1P4 antag 66, GALR2 blocker 55 | GALR2 blk conf 79 | BLA inhib ctr 83 | S1P4 antag cf 116 | S1P1 antag 119
CCOC(=O)COc1ccc(/C=C/[N+](=O)[O-])c(OCC(=O)OCC)c1	S1P4 antag 30, GALR2 blocker 27 (no result: S1P3 antag) | GALR2 blk conf 31 | BLA inhib ctr inactive | S1P4 antag cf 116 | S1P1 antag 83
COc1ccc(CCN(C)C2CC(=O)N(c3ccccc3)C2=O)cc1OC (stereo not drawn)	none (no result: GALR2 blocker, GALR2 ag)
Cc1ccc(/C=C/C(=O)Nc2nc3ccccc3[nH]2)cc1	none
Cc1ccc(S(=O)(=O)N(C)CCCC(=O)NC(C)(C)C)cc1	none (no result: GALR2 blocker, GALR2 ag)
O=C(Cn1ncc(Cl)c(Cl)c1=O)N1CCN(S(=O)(=O)c2ccc3ccccc3c2)CC1	S1P4 antag 41, GALR2 blocker 29 | GALR2 blk conf 56 | BLA inhib ctr inactive | S1P4 antag cf 116 | S1P1 antag 69
Cc1ccc(C(=O)OCn2ncc(Cl)c(Cl)c2=O)cc1	S1P4 antag 111, GALR2 blocker 85 (no result: S1P3 antag) | GALR2 blk conf 94 | BLA inhib ctr 71 | S1P4 antag cf 115 | S1P1 antag 63
CN(CCC#N)C(=O)COC(=O)c1ccc(Cl)c(S(N)(=O)=O)c1	none
Nc1ccc2c(C(F)(F)F)cc(=O)oc2c1	S1P4 antag 46, GALR2 blocker 39 | GALR2 blk conf inactive | BLA inhib ctr 46 | S1P4 antag cf 45 | S1P1 antag inactive
O=C(Nc1ccccc1)Nc1cc(OCC(F)(F)F)cc(OCC(F)(F)F)c1	S1P4 antag 101, GALR2 blocker 27 | GALR2 blk conf inactive | BLA inhib ctr inactive | S1P4 antag cf 112 | S1P1 antag inactive
CC1(C)CC(=O)C(C2=NC3(CCCCC3)Cc3ccccc32)=C(O)C1	none (no result: GALR2 blocker, GALR2 ag)
O=C(Nc1ccccc1)c1nnsc1S(=O)c1ccc(Cl)cc1 (stereo not drawn)	S1P4 antag 49, GALR2 blocker 39 (no result: S1P3 antag) | GALR2 blk conf 35 | BLA inhib ctr 56 | S1P4 antag cf 111 | S1P1 antag inactive
O=C1/C(=C/c2ccc(N3CCOCC3)o2)SC(=Nc2ccccc2)N1CCc1c[nH]c2ccccc12	S1P4 antag 46, GALR2 blocker 28 (no result: S1P3 antag) | GALR2 blk conf 27 | BLA inhib ctr 43 | S1P4 antag cf 64 | S1P1 antag 46
CCCN(CCC)CC(O)Cn1cc(/C=C/C(=O)c2cccs2)c2ccccc21 (stereo not drawn)	S1P4 antag 34, GALR2 blocker 53 | GALR2 blk conf 32 | BLA inhib ctr 44 | S1P4 antag cf 59 | S1P1 antag 74
CCN(CC)c1ccc(/C=N/Nc2nc3ccccc3[nH]2)cc1	S1P4 antag 37, GALR2 blocker 42 | GALR2 blk conf 35 | BLA inhib ctr inactive | S1P4 antag cf 110 | S1P1 antag 81
O=C(NCc1cccnc1)/C(=C/c1ccc(-c2ccc(Cl)cc2)o1)S(=O)(=O)c1ccccc1	S1P4 antag 49 (no result: S1P3 antag) | S1P4 antag cf 101 | S1P1 antag 43
COc1ccc(C2N(c3ccccc3)CCN2c2ccccc2)cc1O	none (no result: GALR2 blocker, GALR2 ag)
Cc1ccc(CNc2ccc3c(c2)ncn3C(C)(C)C)cc1	none (no result: GALR2 blocker, GALR2 ag)
CC(NC(=O)Cn1ncc(Cl)c(Cl)c1=O)C12CC3CC(CC(C3)C1)C2 (stereo not drawn)	S1P4 antag 51, GALR2 blocker 57 | GALR2 blk conf 72 | BLA inhib ctr 74 | S1P4 antag cf inactive | S1P1 antag inactive
Cc1ccc2c(C)nc(SC(C(=O)c3ccccc3)c3ccccc3)nc2c1 (stereo not drawn)	none
CCN(Cc1ccccc1)C(=O)CS(=O)(=O)c1ccccc1	none (no result: GALR2 blocker, GALR2 ag)
Cc1cc(C(=O)CN2C(=O)C(=O)N(Cc3ccccc3)C2=O)c(C)n1-c1ccccc1F	S1P4 agonist 13 (no result: GALR2 blocker, GALR2 ag) | S1P4 agonist cf inactive | S1P1 agonist inactive
CCCCCCCCNC(=O)C(CCC(=O)OCc1ccccc1)NC(C)=O (stereo not drawn)	none (no result: S1P3 antag)
Cc1nn(Cc2ccc(Cl)c(Cl)c2)c(C)c1NC(=O)c1sc2ccccc2c1Cl	none (no result: S1P3 antag)
CCOC(=O)/C=C1\SCC(=O)N1CC(=O)N1CCOCC1	none (no result: GALR2 blocker, GALR2 ag)
O=C(Nc1ccc2ccccc2n1)Nc1cccs1	none (no result: GALR2 blocker, GALR2 ag)
CC(=O)Nc1nc2n(n1)C(c1ccccc1)C=C(c1ccccc1)N2 (stereo not drawn)	none
COc1cccc(OCCOCCOc2ccc(C)cc2[N+](=O)[O-])c1	none
COc1ccc(C(=O)/C(=C\c2ccco2)N2C=CC=CC2=C(C#N)C#N)cc1	S1P4 antag 70, GALR2 blocker 42 (no result: S1P3 antag) | GALR2 blk conf 52 | BLA inhib ctr 49 | S1P4 antag cf 117 | S1P1 antag 41
CCOc1ccccc1NC(=O)Nc1cccc(S(N)(=O)=O)c1	none (no result: GALR2 blocker, GALR2 ag)
O=C(NC(=C(Cl)Cl)S(=O)(=O)c1ccc(Cl)cc1)c1ccccc1	none (no result: GALR2 blocker, GALR2 ag)
Cn1c(-c2c(N)n(CCCc3ccccc3)c3nc4ccccc4nc23)nc2ccccc21	S1P4 antag 37, GALR2 blocker 38 (no result: S1P3 antag) | GALR2 blk conf 51 | BLA inhib ctr 55 | S1P4 antag cf 83 | S1P1 antag 106
O=C(N/N=C/C(Br)=C/c1ccccc1)c1n[nH]c2c1CCC2	S1P4 antag 32, GALR2 blocker 37 (no result: S1P3 antag) | GALR2 blk conf 33 | BLA inhib ctr 60 | S1P4 antag cf 46 | S1P1 antag 82
